# Values joined by “and” are separate entries in the source; they are usually repeats but may differ in a detail not shown here. Equal entries are not always repeated. Records with an inconclusive call do not appear. A structure can be active in one record and inactive in another. Active and inactive are the calls of the source. Rule for the calls, unless noted: active = hit-call score of the fitted dose curve at least 0.9, where 1 is the maximum; inactive = score below 0.9.
# Columns and labels:
# [1] = target: Nucleoli Translocation, AR (gene 367) (UniProt P10275); assay: UPITT_HCI_U2OS_AR_TIF2_Nucleoli_Antagonist: University of Pittsburgh U2OS Androgen Receptor-Transcriptional Intermediary Factor 2 (AR-TIF2) Antagonism High Content Imaging Assay for Nucleoli Translocation (AID 2283997; active = hit-call score of the fitted dose curve at least 0.9, where 1 is the maximum)
# Sequence of Nucleoli Translocation, AR (gene 367) (P10275 whole entry, looked up, the tested form may be a part): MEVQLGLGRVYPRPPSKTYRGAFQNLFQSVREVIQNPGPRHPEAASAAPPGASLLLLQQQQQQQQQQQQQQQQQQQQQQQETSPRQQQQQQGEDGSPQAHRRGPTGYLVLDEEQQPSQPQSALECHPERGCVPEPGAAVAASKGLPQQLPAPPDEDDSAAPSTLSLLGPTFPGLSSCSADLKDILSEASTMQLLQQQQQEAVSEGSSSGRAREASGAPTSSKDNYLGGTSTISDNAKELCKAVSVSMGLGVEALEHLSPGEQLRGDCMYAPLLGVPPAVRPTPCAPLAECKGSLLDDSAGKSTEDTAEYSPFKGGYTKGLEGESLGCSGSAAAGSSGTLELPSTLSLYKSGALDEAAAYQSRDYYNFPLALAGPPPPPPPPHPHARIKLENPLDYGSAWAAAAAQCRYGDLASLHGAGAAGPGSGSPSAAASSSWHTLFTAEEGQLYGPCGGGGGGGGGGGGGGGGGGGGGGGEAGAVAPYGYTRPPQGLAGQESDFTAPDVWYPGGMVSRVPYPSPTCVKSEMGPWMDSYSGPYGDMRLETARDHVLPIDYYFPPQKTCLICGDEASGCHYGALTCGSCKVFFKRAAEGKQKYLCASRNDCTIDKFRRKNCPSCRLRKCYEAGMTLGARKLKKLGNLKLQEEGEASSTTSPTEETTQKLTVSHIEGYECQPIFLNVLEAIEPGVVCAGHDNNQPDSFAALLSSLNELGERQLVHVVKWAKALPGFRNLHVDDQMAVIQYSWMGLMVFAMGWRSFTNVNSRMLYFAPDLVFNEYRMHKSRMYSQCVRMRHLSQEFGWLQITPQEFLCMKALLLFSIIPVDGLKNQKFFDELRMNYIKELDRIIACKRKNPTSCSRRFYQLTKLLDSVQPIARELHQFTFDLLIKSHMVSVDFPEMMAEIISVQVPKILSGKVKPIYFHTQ
# How it was run: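 Measured quantity was AR-RFP fluorescence localized to nucleoli in engineered U2OS cells also bearing TIF2-GFP, acquired on automated high-content imagers. Primary testing used 20 uM compound; actives were confirmed in triplicate wells.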
# [2] = target: Nucleoli Translocation, AR (gene 367) (UniProt P10275); assay: UPITT_HCI_U2OS_AR_TIF2_Nucleoli_Agonist: University of Pittsburgh U2OS Androgen Receptor-Transcriptional Intermediary Factor 2 (AR-TIF2) Agonism High Content Imaging Assay for Nucleoli Translocation (AID 2283998; active = hit-call score of the fitted dose curve at least 0.9, where 1 is the maximum)
# How it was run: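 Cells express human AR fused to red fluorescent protein and TIF2 fused to GFP. Red fluorescence in the nucleolar region was quantified by high-content imaging and fitted as gain-of-signal against a DMSO baseline. Compounds were tested at 0.195 to 50 uM final (0.5% DMSO).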
# [3] = target: Ratio of Nucleoli Translocation and Cytoplasm, AR (gene 367) (UniProt P10275); assay: UPITT_HCI_U2OS_AR_TIF2_Nucleoli_Cytoplasm_Ratio_Antagonist: University of Pittsburgh U2OS Androgen Receptor-Transcriptional Intermediary Factor 2 (AR-TIF2) Antagonism High Content Imaging Assay for Ratio of Nucleoli Translocation and Cytoplasm (AID 2283999; active = hit-call score of the fitted dose curve at least 0.9, where 1 is the maximum;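 note: antagonists lower the DHT-driven ratio of nucleolar to cytoplasmic red signal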)
# Sequence of Ratio of Nucleoli Translocation and Cytoplasm, AR (gene 367) (P10275 whole entry, looked up): as the sequence (P10275 whole entry, looked up, the tested form may be a part) above
# How it was run: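 U2OS cells expressing RFP-tagged human AR and GFP-tagged TIF2; compounds tested at 20 uM final (0.2% DMSO) in primary screen, 0.195–50 uM (0.5% DMSO) for concentration response. Readout: nucleolar-to-cytoplasmic red fluorescence ratio by high-content imaging, fitted relative to DHT.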
# [4] = CCTE_Shafer_MEA_acute_spike_number: CCTE's Neural Acute Assay for Total Number of Spikes, Shafer Lab (AID 2284008);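 for AC50: curve fitted for decrease in spike count so AC50 reflects inhibitors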
# How it was run: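 Primary rat cortical neurons on 16-electrode MEA wells; on DIV 13 or 15, 40-min baseline then 40-min recording with compound (0.03-40 uM) at 37 C. Spikes detected at 8x rms noise; percent change versus baseline, DMSO as negative control.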
# [5] = CCTE_Shafer_MEA_acute_firing_rate_mean: CCTE's Neural Acute Assay for Mean Firing Rate, Shafer Lab (AID 2284009);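 note: analyzed for loss of signal so actives lower firing rate relative to DMSO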
# How it was run: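 Percent change in well-mean firing rate was derived from extracellular spikes detected at 8x rms noise (300-5000 Hz band-pass) before and after a 40-min compound exposure. Cultures were primary rat cortical neurons, tested at 0.03-40 uM.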
# [6] = CCTE_Shafer_MEA_acute_burst_number: CCTE's Neural Acute Assay for Single-Electrode Bursts, Shafer Lab (AID 2284013)
# How it was run: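 Spontaneous network activity of primary rat cortical neurons was recorded extracellularly on microelectrode arrays at 37 C, with 40-min periods before and during exposure to 0.03-40 uM compound on DIV 13 or 15.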
# [7] = CCTE_Shafer_MEA_acute_burst_duration_mean: CCTE's Neural Acute Assay for Mean Burst Duration, Shafer Lab (AID 2284014);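 note: hits are decreases in mean burst duration relative to DMSO controls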
# How it was run: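 Read-out is the per-well percent change in mean burst duration (first to last spike within a single-electrode burst) between 40-min recordings before and after compound. Cultures were primary rat cortical neurons on MEAs, dosed at 0.03-40 uM on DIV 13 or 15.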
# [8] = CCTE_Shafer_MEA_acute_per_burst_spike_number_mean: CCTE's Neural Acute Assay for Average Number of Spikes Per Burst, Shafer Lab (AID 2284015);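 note: hits are decreases in mean spikes per burst versus baseline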
# How it was run: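 Percent change in mean spikes per single-electrode burst is compared between a 40 min baseline and a 40 min recording with compound (0.03-40 uM). Cultures were rat cortical neurons on MEA plates at DIV 13 or 15, recorded at 37 C, with DMSO as the negative control.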
# [9] = CCTE_Harrill_HTTr_Viability_MCF7: CCTE's 6-hour Cell Viability Assessment for the High-Throughput Transcriptomics (HTTr) Platform, in MCF-7 cells cultured in DMEM + 10% fetal bovine serum, Harrill Lab (AID 2284010)
# How it was run: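 Membrane integrity was scored by high-content imaging of propidium iodide dye exclusion after a 6 h exposure across an eight-point dilution series. Data were fitted bidirectionally relative to DMSO as negative control and baseline.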
# [10] = CCTE_Harrill_HTTr_Apoptosis_MCF7: CCTE's 6-hour Apoptosis Assessment for the High-Throughput Transcriptomics (HTTr) Platform, in MCF-7 cells cultured in DMEM + 10% fetal bovine serum, Harrill Lab (AID 2284011)
# How it was run: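 MCF-7 cells in DMEM + 10% fetal bovine serum were exposed to chemicals for 6 hours over an eight-point dilution series. Caspase-3/7 activation was imaged by high content imaging with CellEvent Caspase 3/7 Green; bidirectional fitting used DMSO as baseline.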
# [11] = CCTE_Harrill_HTTr_CellCount_MCF7: CCTE's Cell Proliferation Assessment for the High-Throughput Transcriptomics (HTTr) Platform, Harrill Lab (AID 2284012; active = hit-call score of the fitted dose curve at least 0.9, where 1 is the maximum;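 note: cells exposed to compound for six hours; intended direction is loss of nuclei count meaning fewer cells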)
# How it was run: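 MCF-7 cells were exposed for 6 h to an eight-point dilution series; Hoechst-labeled nuclei were counted by high content imaging. Curves were fitted bidirectionally against DMSO as negative control and baseline, with signal loss indicating reduced cell count.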
# [12] = CCTE_Simmons_MITO_basal_resp_rate: CCTE's HepG2 Seahorse XF Respirometric Screening Assay at Basal Respiratory State, Simmons Lab (AID 2284001); conditions: actives raise or lower the signal
# How it was run: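 HepG2 respirometry; 7-pt titration 125 nM–100 uM final; kinetic OCR at 6 min intervals for 72 min; n=3 biological, technical singles; DMSO baseline, gain or loss fit; fenpyroximate (decrease) and 2,4-DNP (increase) controls.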
# [13] = CCTE_Simmons_MITO_max_resp_rate: CCTE's HepG2 Seahorse XF Respirometric Screening Assay at Maximal Respiratory State [uncoupled], Simmons Lab (AID 2284002); conditions: actives raise or lower the signal
# How it was run: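 HepG2 oxygen consumption was read on a Seahorse XF96 after FCCP uncoupler injection, following test compound injection; 7 concentrations, 125 nM–100 uM final, three biological replicates. Bidirectional fitting against DMSO vehicle baseline.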
# [14] = CCTE_Simmons_MITO_inhib_resp_rate: CCTE's HepG2 Seahorse XF Respirometric Screening Assay at Inhibited Respiratory State [full ETC block], Simmons Lab (AID 2284006); conditions: actives raise or lower the signal
# How it was run: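 HepG2 cells on Seahorse XF96; oxygen consumption measured after test compound, then FCCP, then rotenone/antimycin A injections over 72 min. Test chemicals at 7 concentrations, 125 nM–100 uM final. OCR fitted bidirectionally versus DMSO.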
# [15] = CCTE_Simmons_MITO_viability: CellTiter-Glo Viability Assessment for CCTE's HepG2 Seahorse XF Respirometric Screening Assay [post-hoc], Simmons Lab (AID 2284007; active = hit-call score of the fitted dose curve at least 0.9, where 1 is the maximum;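 note: cells exposed to chemical for 90 min before the ATP read; actives lower ATP signal relative to DMSO baseline meaning reduced viability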)
# How it was run: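 HepG2 cells from the Seahorse XF respirometry run were exposed 90 min to a 7-point series, 125 nM–100 uM final, DMSO vehicle; ATP content then read by luciferase luminescence. Three biological replicates, technical singles; loss of signal fitted versus DMSO.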
# DIO1 (gene 1733) = assay: CCTE_GLTED_hDIO1: CCTE's human Deiodinase 1 (DIO1) Inhibition Assay, Great Lakes Toxicology and Ecology Division (GLTED) Lab (AID 2283987; active = hit-call score of the fitted dose curve at least 0.9, where 1 is the maximum;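 note: isolated human DIO1 enzyme in a cell-free setup rather than cells; enzyme activity read as free iodide liberated from substrate via Sandell-Kolthoff colorimetry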)
# How it was run: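 Cell-free human DIO1 enzyme was incubated with test chemical for 3 h, and iodide released from substrate was measured by Sandell-Kolthoff absorbance. Loss of signal versus DMSO baseline indicated inhibition; plates were run in triplicate.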
# [16] = target: Retinoic acid receptor RXR-alpha (Homo sapiens) (UniProt P19793); assay: TOX21_TR_RXR_BLA_Agonist_Followup_ratio: Tox21 Thyroid Hormone Receptor beta Retinoid X Receptor alpha (RXRa) Agonism Beta-lactamase (BLA) Follow-Up Assay, Ratio (AID 2283968; active = hit-call score of the fitted dose curve at least 0.9, where 1 is the maximum)
# Sequence of Retinoic acid receptor RXR-alpha (Homo sapiens) (P19793 whole entry, looked up, the tested form may be a part): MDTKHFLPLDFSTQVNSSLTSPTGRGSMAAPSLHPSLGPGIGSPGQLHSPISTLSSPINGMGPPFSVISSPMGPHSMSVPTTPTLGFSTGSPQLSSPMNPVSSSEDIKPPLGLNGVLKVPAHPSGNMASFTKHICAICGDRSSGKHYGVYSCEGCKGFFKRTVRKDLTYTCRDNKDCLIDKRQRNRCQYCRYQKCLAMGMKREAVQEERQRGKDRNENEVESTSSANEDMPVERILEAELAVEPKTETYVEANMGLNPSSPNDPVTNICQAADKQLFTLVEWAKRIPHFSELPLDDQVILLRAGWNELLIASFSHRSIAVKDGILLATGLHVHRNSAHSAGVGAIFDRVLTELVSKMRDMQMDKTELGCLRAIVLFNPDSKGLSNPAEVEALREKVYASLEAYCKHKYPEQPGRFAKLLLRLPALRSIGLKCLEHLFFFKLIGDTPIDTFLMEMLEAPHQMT
# How it was run: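 RXRa-UAS-bla HEK293T cells (GAL4 beta-lactamase reporter) were treated with compounds at 11 concentrations in triplicate for 16 h at 37C/5% CO2, then loaded with CCF4-AM substrate for 2 h at room temperature; activity is the 460:530 nm ratio versus DMSO baseline.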
# [17] = TOX21_TR_RXR_BLA_Agonist_Followup_viability: Viability Assessment in the Tox21 Thyroid Hormone Receptor beta Retinoid X Receptor alpha (RXRa) Agonism Beta-lactamase (BLA) Follow-Up Assay (AID 2283970; active = hit-call score of the fitted dose curve at least 0.9, where 1 is the maximum)
# How it was run: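 RXRa-UAS-bla HEK293T cells seeded at 2,500/well in phenol red-free DMEM with 2% charcoal-stripped FBS, exposed to compound 16h at 37C/5% CO2 in qHTS. Viability read by CellTiter-Glo ATP luminescence; bidirectional fitting against DMSO baseline, signal loss indicating cytotoxicity.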
smiles,measurement,setting,value
COC(=O)c1cccc(C(=O)OC)c1,outcome,[1],inactive
same,outcome,[2],inactive
same,outcome,[3],inactive
CC(=O)c1ccc(C)cc1,AC50,[4],3 nM (active)
same,AC50,[5],3 nM (active)
same,AC50,[6],3 nM (active)
same,outcome,[7],inactive
same,outcome,[8],inactive
CC(C)CCCC(C)(C)O,outcome,[4],inactive
same,outcome,[5],inactive
same,outcome,[6],inactive
same,outcome,[7],inactive
same,outcome,[8],inactive
OC[C@H]1O[C@@H](O[C@H]2[C@H](O)[C@@H](O)[C@H](O)O[C@@H]2CO)[C@H](O)[C@@H](O)[C@H]1O,outcome,[1],inactive
same,outcome,[3],inactive
same,outcome,[9],inactive
same,outcome,[10],inactive
same,outcome,[11],inactive
CC(CCO)CC(C)(C)C (stereo not drawn),outcome,[1],inactive
same,outcome,[2],inactive
same,outcome,[3],inactive
CCCCN(CCO)CCO,outcome,[4],inactive
same,outcome,[5],inactive
same,outcome,[6],inactive
same,outcome,[7],inactive
same,outcome,[8],inactive
C[C@]12CC[C@@H]3c4ccc(O)cc4CC[C@H]3[C@@H]1CC[C@@H]2O,AC50,[12],27.1 µM (active)
same,outcome,[13],inactive
same,outcome,[14],inactive
same,AC50,[15],27 µM (active)
same,outcome,[10],inactive
CCCCCCCCOC(=O)c1ccc(O)cc1,AC50,DIO1 (gene 1733),86.4 µM (active)
CCC(C)(C)C1CCC(=O)CC1,outcome,[1],inactive
same,outcome,[2],inactive
same,outcome,[3],inactive
FC(F)(F)c1ccc(Cl)c(Cl)c1,outcome,[1],inactive
same,outcome,[3],inactive
same,outcome,[9],inactive
same,outcome,[10],inactive
same,outcome,[11],inactive
O=C1OCc2ccccc21,outcome,[9],inactive
same,outcome,[10],inactive
CCCCCCOc1ccc(O)cc1,AC50,[1],50 µM (active)
same,AC50,[2],27.7 µM (active)
same,AC50,[3],90 µM (active)
O=C(c1ccc(OCCN2CCCCC2)cc1)c1c(-c2ccc(O)cc2)sc2cc(O)ccc12,AC50,[4],14300 nM (active)
same,AC50,[5],14100 nM (active)
same,outcome,[9],inactive
same,outcome,[10],inactive
same,outcome,[11],inactive
same,AC50,[6],11200 nM (active)
same,outcome,[7],inactive
same,outcome,[8],inactive
CC1COC(=O)O1 (stereo not drawn),outcome,[1],inactive
same,outcome,[2],inactive
CC(C)(CO)CO,outcome,[2],inactive
same,outcome,[4],inactive
same,outcome,[5],inactive
same,outcome,[6],inactive
same,outcome,[7],inactive
same,outcome,[8],inactive
CCCCCCC(C)O (stereo not drawn),outcome,[16],inactive
same,outcome,[17],inactive
CCCCCCCCCCOC(=O)c1ccccc1C(=O)OCCCCCCCC,outcome,[1],inactive
same,outcome,[2],inactive
O=C(O)C1=NN(c2ccc(S(=O)(=O)O)cc2)C(=O)C1,AC50,DIO1 (gene 1733),57.6 µM (active)
same,outcome,[10],inactive
same,outcome,[11],inactive
c1ccc(OCCOc2ccccc2)cc1,outcome,[4],inactive
same,outcome,[5],inactive
same,outcome,[9],inactive
same,outcome,[10],inactive
same,outcome,[11],inactive
same,outcome,[6],inactive
same,outcome,[7],inactive
same,outcome,[8],inactive
CC/C(=C(\c1ccccc1)c1ccc(OCCN(C)C)cc1)c1ccccc1,AC50,DIO1 (gene 1733),56.9 µM (active) and 72.6 µM (active)
same,outcome,[12],inactive
same,outcome,[13],inactive
same,outcome,[14],inactive
same,AC50,[15],73.5 µM (active)
same,AC50,[4],2.73 µM (active) and 4.6 µM (active)
same,AC50,[5],2.73 µM (active) and 4.63 µM (active)
same,outcome,[10],inactive
same,AC50,[11],72.5 µM (active)
same,outcome,[11],inactive
same,AC50,[6],2.79 µM (active) and 4.2 µM (active)
same,outcome,[7],inactive
same,AC50,[8],18.3 µM (active)
same,outcome,[8],inactive
CCOc1ccc(NC(C)=O)cc1,outcome,[1],inactive
same,outcome,[2],inactive
same,outcome,[3],inactive
same,outcome,[9],inactive
same,outcome,[10],inactive
same,outcome,[11],inactive
CCCCOCCOCCO,outcome,[4],inactive
same,outcome,[5],inactive
same,outcome,[10],inactive
same,outcome,[11],inactive
same,outcome,[6],inactive
same,outcome,[7],inactive
same,outcome,[8],inactive

# From PubChem BioAssay (EPA / NIEHS)
